Screening data as filed in PubChem BioAssay.
GLP1R inv ag: inverse agonists of human GLP-1 receptor | P43220 | HEK293 GLP-1R CRE-luciferase, luminescence, 24 h; GLP-1R form is constitutively active | Potency, µM (doses to about 38.3 µM), for inactives: at the top dose activity change, negative = inhibition, most hits filed as inhibitors | 410,000 compounds, 1.6% hits | AID 624417; also: potency is read from the fitted curve at half-maximal effect; % is scaled to controls: 0 for no effect and ±100 for the full control effect; nearly all actives have a fitted effect of over 55% in size
Target sequence (P43220 whole entry, looked up): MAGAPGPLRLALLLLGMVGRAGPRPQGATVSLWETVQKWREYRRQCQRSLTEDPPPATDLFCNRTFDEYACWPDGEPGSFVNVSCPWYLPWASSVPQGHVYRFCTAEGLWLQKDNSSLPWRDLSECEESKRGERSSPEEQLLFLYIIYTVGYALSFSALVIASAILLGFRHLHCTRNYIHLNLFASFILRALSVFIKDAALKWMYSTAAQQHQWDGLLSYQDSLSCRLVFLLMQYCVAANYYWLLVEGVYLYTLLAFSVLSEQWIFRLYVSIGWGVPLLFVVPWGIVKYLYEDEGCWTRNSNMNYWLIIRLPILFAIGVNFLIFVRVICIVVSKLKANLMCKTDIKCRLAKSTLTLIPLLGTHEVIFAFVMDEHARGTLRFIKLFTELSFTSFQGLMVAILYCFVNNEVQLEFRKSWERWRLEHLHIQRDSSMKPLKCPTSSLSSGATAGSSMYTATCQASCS
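Assay principle: reduced luminescence from a cAMP-responsive reporter in HEK293 cells co-expressing a constitutively active GLP-1R. Conditions: 24 hr compound incubation, 37 deg C, 5% CO2.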
D3 ag: D3 dopamine receptor (human) agonism. D3R DiscoveRx beta-arrestin cells, luminescence, 90 min. max activation, %. 410,000 compounds, 0.58% hits; in the data active = max activation above about 30%; also: 0% is about no effect
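Agonist-mode cell screen: cells plated at 1500/well and incubated overnight at 37 °C, then exposed to library compounds for 90 min at 37 °C. Detection reagent was added for 30–60 min at room temperature, and luminescence was read.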
GLP1R ag: agonists of human GLP-1 receptor | P43220 | HEK293 GLP-1R CRE-luciferase, luminescence, 4-6 h; cells express a hypersensitive GLP-1R form | Potency, µM (titrated, usually from 45.6 µM), inactives show top-dose activation, usual class: activators | 380,000 compounds, 0.007% hits | AID 624172; also: potency is read from the fitted curve at half-maximal effect; % of control where 0% means no effect
D3 antag: blocks the human D3 dopamine receptor; P35462; D3R cells, DiscoveRx beta-arrestin luminescence, antagonist mode; active compounds read low; max response, negative = inhibition, %; 360,000 compounds, 2.5% hits; AID 652054; in the data active = max response below about -50%; inconclusive = no clear call, values can overlap the other calls; also: % is scaled to controls: 0 for no effect and ±100 for the full control effect
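Cells expressing the human receptor were seeded at 1500 cells/well, incubated overnight at 37 degrees C in 5% CO2, then exposed to library compounds with dopamine controls for 90 minutes at 37 degrees C before luminescent detection.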
The depositor's hits bear a star; ? = inconclusive; / = no result shown. Sampled rows, rich in hits. Any-hit rate of the full collection: about 4.3%. Unless noted, calls follow the shape of the dose curve; as a rule, active = well fitted curve in the direction sought with a large enough effect; inconclusive = small, poorly fitted or top-dose-only effect, or another doubt; inactive = no such curve, though single readings can be large; an effect the other way counts as inactive or inconclusive.

SMILES	GLP1R inv ag	D3 ag	GLP1R ag	D3 antag
CCCCCC[n+]1c(-c2ccccc2)csc1Nc1ccccc1	2.2µM*	-11	0%	-5
COc1ccc(CCNC(=O)c2cc(S(=O)(=O)N3CCCCC3)ccc2Cl)cc1	8.9µM*	-9	7%	-8
O=C(C1CC2CCC1C2)N1CCN(Cc2ccc3c(c2)OCO3)CC1 (stereo not given)	?	-5	9%	-56*
Nc1ccccc1Nc1cc(-c2cccc(Cl)c2)nn1-c1ccccc1	10µM*	3	-30%	-11
CCN1CCN(Cc2c(O)ccc3c(=O)c(Oc4ccccc4Cl)c(C(F)(F)F)oc23)CC1	5%	-20	9%	/
CC(C)Cn1c(N)c(C(=O)CSc2ncn[nH]2)c(=O)n(C)c1=O	2%	1	13%	4
Cc1ccc(S(=O)(=O)N2CCN(C)CC2)cc1[N+](=O)[O-]	4%	3	-6%	23
Cc1ccccc1CNC(=O)CCCn1c(=O)c2cccn2c2cccnc21	10%	-8	/	/
CC1CCN(C(c2ccc(F)cc2)c2sc3nc(-c4ccco4)nn3c2O)CC1 (stereo not given)	?	3	/	/
Cc1cc(/C=N/N2CCN(C)CC2)c(C)n1-c1ccccc1F	0%	-9	-3%	-71*
CC1(C)C2CCC1(C)C(NC(=O)/C=C/c1ccccc1)C2 (stereo not given)	7.1µM*	3	4%	-12
COc1ccc(NC(=O)CCc2c(C)nn(-c3ccc(N4CCCCC4)nn3)c2C)cc1Cl	-7%	5	/	/
CCN(CC)CCCNC(=O)Cn1nc(N2CCN(c3ccccc3OC)CC2)ccc1=O	-7%	-9	/	/
COc1cccc(NC(=O)C(Sc2nnc(Nc3ccccc3C)s2)c2ccccc2)c1 (stereo not given)	10µM*	-11	-10%	-54*
Cc1ccc(S(=O)(=O)/N=C(/NC(=S)Nc2ccccc2)c2ccccc2)cc1	-6%	2	0%	5
COc1ccc(C(=O)NC(c2ccccc2Cl)c2cc(Cl)c3cccnc3c2O)cc1 (stereo not given)	1.8µM*	23	/	/
O=C(Oc1ccccc1)c1cccc2cccc(C(=O)Oc3ccccc3)c12	10µM*	-5	11%	33
Cc1ccc(/C=C/C(=O)N2CC(C)CC(C)C2)o1 (stereo not given)	10µM*	-21	-27%	?
COc1cc(C(=O)N/N=C/c2ccsc2C)cc(OC)c1OC	?	-12	14%	-53*
CCN(CC#CCC(O)(c1ccccc1)c1ccccc1)C(C)C	?	-5	2%	-19
CCOc1cc(-c2ccc(OC(=O)c3ccc(C)cc3)c(OC)c2)cc(=O)c2c(C)oc(C)c12	?	-15	/	/
CC1CCN(c2nc3ccc(C(=O)NCc4ccccc4Cl)cc3s2)CC1	-6%	-4	/	/
CCc1ccc(Sc2cc(C(=O)NCc3cccc(OC)c3)c3ccccc3n2)cc1	10µM*	1	-7%	/
CN(Cc1ccc(Cl)cc1)C(C(=O)NC1CCCCC1)c1cc2ccccc2o1 (stereo not given)	?	-6	-1%	-3
CN(C)c1ccc(-n2cc3c(=O)n(C)c(=O)n(C)c3c2)cc1	78%	2	5%	38
SMILES	GLP1R inv ag	D3 ag	GLP1R ag	D3 antag
Cc1ccccc1CNC(=O)Nc1ccc2c(c1)N(C)C(=O)c1ccccc1S2	?	5	/	/
Cc1ccc(OCCCCN2CCC(C)CC2)cc1	-7%	-39	-2%	?
CCOc1cc(/C=C/C(=O)c2ccc3c(c2)OCCO3)ccc1OCC(=O)N(C)C	13µM*	2	5%	-5
COc1ccc(C)cc1N=Nc1ccc(O)c2ncccc12	?	-21	-8%	-117*
O=C(CSc1nnc(-c2ccc(Cl)cc2)n1Cc1ccco1)NCc1ccc2c(c1)OCO2	10µM*	-15	-3%	?
CCN(CC)c1ccc(NS(=O)(=O)c2cc3[nH]c(=O)c(=O)[nH]c3cc2C)c(C)c1	11%	10	/	/
COc1ccc(OCC(=O)N2CCN(C(=O)c3ccc(OC)c(OC)c3)CC2)cc1	14%	6	3%	/
CC(C)Cn1c(N)c(C(=O)COC(=O)c2cc(C(F)(F)F)nc3ccccc23)c(=O)n(C)c1=O	12%	34*	-1%	95
COCCN1CCC(CNCc2cn[nH]c2-c2ccc(C)c(C)c2)C1 (stereo not given)	?	-5	16%	1
COc1ccccc1-n1c(=S)[nH]c2c(sc(=S)n2-c2ccccc2C)c1=O	?	56*	1%	-78*
O=C(N[C@H]1CCC(=O)N([C@H](CSc2ccccc2)Cc2ccccc2)CC1)OCc1ccccc1	?	3	6%	?
O=C1/C(=C\c2ccc(Cl)c(Cl)c2)CN(C(=O)CCN2CCOCC2)C/C1=C/c1ccc(Cl)c(Cl)c1	?	-21	-14%	-79*
CCc1ccc2oc(-c3cccc(N)c3)nc2c1	?	-4	-20%	-52*
